According to the supplement of paper PMC6555819:

Each sequence was assayed on PPARg:RXRa 270nM:90nM, anti-RXR (NR concentration 270 nM, RXRa partner concentration 90 nM) (assay: PBM binding z-score (relative to random genomic background probes); higher = stronger binding; sequences stand for … in GC…GCGATTGACAGCGTAGAATGAAGG).
In short: (§1)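 Binding buffer was PBS pH 7.4 with 2% milk, 0.02% Triton X-100, 1 mM DTT, 0.2 mg/mL BSA and 0.4 mg/ml salmon testes DNA. In it, ligand-free nuclear receptor dimers were incubated 1 h on custom Agilent 4×180K protein-binding microarrays carrying double-stranded probes. Antibodies against each partner (one per run) detected binding, and z-scores were calculated against random background probes after regression normalization of scanned fluorescence.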

Row | Sequence | PBM binding z-score
1 | CCAGACAGGTGAGAAGGGAACTCAGCCTCGATTA | 0.174
2 | ACTCGGAGGACAAAGGTCTGAGCTACGCCAGTGA | 3.29
3 | ACCTCTAGGTAACCAAGTTCAGTGAATGCCGAAC | 0.581
4 | AATACAGGGTCATCGTAGGCCGGAGTACGCACAG | 5.92
5 | CCACCAAGGTGAACAAGGTCGTTGATTACTATTC | 1.23
6 | CCGAGTAGGTTATGGCGCATTCAGGCAACGGTGA | 0.503
7 | ACTTACGGGTCAACGAGGGTATAGCACGCGTATA | 5.06
8 | CGTCCAAGGTCAGAGAGGTCAGTCAATGCCGAGT | 4.63
9 | CAAACTAGGTCAAGAGGTTAAAGTCCGCTTCCCG | 7.27
10 | TCTAGCAGGCCAGAGAGTCACTCAAGAGGTACGG | 1.18
11 | TCTTTTAGATCAAAGGTTAAGAAAGCCGAAGCCT | 6.92
12 | CAAACTTGGTCAAGGTCAAAGTCGGTTTGTGCCA | 3.77
13 | GCGACTGTGGCATCAGCAGGTTACCATAACTTAA | -0.457
14 | ATCGAAAGGTCGAGGAGAGTATAGAGAAAGGGAA | 2.92
15 | CATACAGGGTCAGCTAGGCCACAGTAGGGACGGC | 3.32
16 | TCATATAGGAAAATGCTAGGTGAAAGTCCGATCT | 2.3
17 | CCTCGGAGGACAGAACGTCAGAGCTGTCCGCTTT | -1.32
18 | CCGACTGGGGCATAAGGTTACCATGAGCCAGCCC | 3.24
19 | TCTTGTAGATCAAGCAGGTTTAGAAAGCCTGAGT | 0.91
20 | GGAACGAGGGCAAGTTGATGGCAGAGTTTGATGG | 0.903

Row | Sequence | PBM binding z-score
21 | CCTCGGAGGACAACAGGTGGTCAGAGCTGCCAGA | -0.79
22 | TCGAGTAGGTTCCCAATGGGGCATTCAGCTTTCT | 0.361
23 | TCGAATAGGTTAGTCGGGGCATTCAGCCAACATA | 1.54
24 | TCGAGTAGGTTACCAATGGGGTATTCAGCTTTCT | 1.14
25 | CAAACTAGTTCAAGGTCAAAGTCGGTTTGTGCCA | 3.88
26 | CGAACTAGGTCATCCAGGACAGCGAATACATTGA | 6.41
27 | ATACCAAAGTGATCGTGAGGTCGTTGATACTAAC | 0.258
28 | ACCTCTAGGTAAGACTCAGTTCAGTGAAGAACGC | 0.031
29 | TCATATAGGTAAAATGTGAAAGTCGGTGTGGTAA | 4.54
30 | CCGACTGGGGCAGAAAGGTTACCATCCCATCCGG | 2.53
31 | TGGAGTAGGTTAGGGGCATTCAGAATGGCGTCGA | 3.05
32 | CCTACTGGGCCAAAGTCATTGATCAGTCAAAGCA | 2.53
33 | ATTCGGAGGACAAAGGTCAGAGCTACGCCAGTGA | 6.94
34 | ATACCAAGGTGATCGTGAGGTCGTTGAGACTAAC | 0.352
35 | GCTAGCAGGCCAGTTGGGTCACTCAATGACGGGC | 0.0245
36 | CCTACTGGGCCCAAAAGGTCATTGATGCCGATAA | 3.47
37 | AGAACGAGGGCACGATGAGTTGATAGCAGAGTAG | 2.02
38 | TCATATAAGTAATACAGGTGAAAGTCGGCATCTA | 2.38
39 | ATCGAAATGTCGACGAGGTGAGTATACACCGTTT | -0.108
40 | TCTCGGAGGACACGAAAGGTCAGAGCTCGACATC | 2.8

The sequences below were run on PPARg:RXRa 30nM:10nM, anti-RXR (NR concentration 30 nM, RXRa partner concentration 10 nM) in the same assay as above.
In short: as §1

Row | Sequence | PBM binding z-score
41 | CCAGACAGGTGAGAAGGGAACTCAGCCTCGATTA | -0.465
42 | ACTCGGAGGACAAAGGTCTGAGCTACGCCAGTGA | 1.06
43 | ACCTCTAGGTAACCAAGTTCAGTGAATGCCGAAC | -0.247
44 | AATACAGGGTCATCGTAGGCCGGAGTACGCACAG | 2.34
45 | CCACCAAGGTGAACAAGGTCGTTGATTACTATTC | -0.313
46 | CCGAGTAGGTTATGGCGCATTCAGGCAACGGTGA | -0.377
47 | ACTTACGGGTCAACGAGGGTATAGCACGCGTATA | 1.72
48 | CGTCCAAGGTCAGAGAGGTCAGTCAATGCCGAGT | 1.03
49 | CAAACTAGGTCAAGAGGTTAAAGTCCGCTTCCCG | 5.14
50 | TCTAGCAGGCCAGAGAGTCACTCAAGAGGTACGG | 1.72
51 | TCTTTTAGATCAAAGGTTAAGAAAGCCGAAGCCT | 6.34
52 | CAAACTTGGTCAAGGTCAAAGTCGGTTTGTGCCA | 1
53 | GCGACTGTGGCATCAGCAGGTTACCATAACTTAA | -0.399
54 | ATCGAAAGGTCGAGGAGAGTATAGAGAAAGGGAA | 1.38
55 | CATACAGGGTCAGCTAGGCCACAGTAGGGACGGC | 0.994
56 | TCATATAGGAAAATGCTAGGTGAAAGTCCGATCT | 4.01
57 | CCTCGGAGGACAGAACGTCAGAGCTGTCCGCTTT | -1.28
58 | CCGACTGGGGCATAAGGTTACCATGAGCCAGCCC | 1.36
59 | TCTTGTAGATCAAGCAGGTTTAGAAAGCCTGAGT | 2.24
60 | GGAACGAGGGCAAGTTGATGGCAGAGTTTGATGG | -0.146

Row | Sequence | PBM binding z-score
61 | CCTCGGAGGACAACAGGTGGTCAGAGCTGCCAGA | -1.45
62 | TCGAGTAGGTTCCCAATGGGGCATTCAGCTTTCT | 0.7
63 | TCGAATAGGTTAGTCGGGGCATTCAGCCAACATA | 2.74
64 | TCGAGTAGGTTACCAATGGGGTATTCAGCTTTCT | 1.34
65 | CAAACTAGTTCAAGGTCAAAGTCGGTTTGTGCCA | 1.53
66 | CGAACTAGGTCATCCAGGACAGCGAATACATTGA | 4.29
67 | ATACCAAAGTGATCGTGAGGTCGTTGATACTAAC | 0.0966
68 | ACCTCTAGGTAAGACTCAGTTCAGTGAAGAACGC | -0.00405
69 | TCATATAGGTAAAATGTGAAAGTCGGTGTGGTAA | 4.42
70 | CCGACTGGGGCAGAAAGGTTACCATCCCATCCGG | 0.448
71 | TGGAGTAGGTTAGGGGCATTCAGAATGGCGTCGA | 1.46
72 | CCTACTGGGCCAAAGTCATTGATCAGTCAAAGCA | 0.485
73 | ATTCGGAGGACAAAGGTCAGAGCTACGCCAGTGA | 7.1
74 | ATACCAAGGTGATCGTGAGGTCGTTGAGACTAAC | -0.174
75 | GCTAGCAGGCCAGTTGGGTCACTCAATGACGGGC | -0.726
76 | CCTACTGGGCCCAAAAGGTCATTGATGCCGATAA | 0.593
77 | AGAACGAGGGCACGATGAGTTGATAGCAGAGTAG | 0.778
78 | TCATATAAGTAATACAGGTGAAAGTCGGCATCTA | 4.28
79 | ATCGAAATGTCGACGAGGTGAGTATACACCGTTT | 0.151
80 | TCTCGGAGGACACGAAAGGTCAGAGCTCGACATC | 2.54
